Assay [1] can be described thus: qHTS assay to identify small molecule agonists of the RXR signaling pathway - cell viability counter screen (AID 1159529). Also: nearly all actives have a fitted effect of over 50% in size. Also: potency is read from the fitted curve at half-maximal effect. The gist of the method: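 Counter screen: CellTiter-Glo luminescence. Cells: RXR-alpha-UAS-bla HEK 293T. Medium: 2% charcoal-stripped FBS. Treatment: 16 h, 37 C. Reagent incubation: 30 min, RT.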
Assay [2] in a line: qHTS assay to identify small molecule antagonists of the retinoid acid receptor (RAR) signaling pathway - cell viability counter screen (AID 1159551). Also: nearly all actives have a fitted effect of over 35% in size. Also: potency is read from the fitted curve at half-maximal effect. The gist of the method:
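Cytotoxicity counter screen in C3RL4 cells: 6 h compound exposure with 1 uM retinol (final), viability from cellular ATP by luminescence.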

The nature of assay [3]: qHTS assay to identify small molecule antagonists of the retinoic acid receptor (RAR) signaling pathway (AID 1159552; also: nearly all actives have a fitted effect of over 50% in size; also: potency is read from the fitted curve at half-maximal effect). The gist of the method: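 Antagonism of retinol-induced RARE reporter activity was measured in C3RL4 cells. Exposure to compounds and 1 uM final retinol lasted 6 hr at 37 C, with luminescence as endpoint.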
Assay [4] can be described thus: qHTS assay to identify small molecule agonists of the retinoic acid receptor (RAR) signaling pathway (AID 1159553). Also: potency is read from the fitted curve at half-maximal effect. The conditions noted are these: C3RL4 RARE luciferase reporter, agonist, 6 h. The gist of the method:
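Agonist activity was scored in C3RL4 cells bearing a retinoic acid response element luciferase construct. Cells were treated with compounds for 6 hr at 37 C, and luciferase signal was measured as luminescence.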

The nature of assay [5]: qHTS assay to identify small molecule agonists of the estrogen related receptor (ERR) signaling pathway (AID 1224820). The method, boiled down: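 Cells: ERR line from NTP, 2,000/well. Pre-incubation 6 h, 37 C/5% CO2. Compound (DMSO) pin transfer, 18 h 37 C. One-Glo, 30 min RT, luminescence.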
In assay [6] the test system is estrogen-related receptor alpha (ERRalpha) with PGC-1alpha coactivator, human. Kind of assay: qHTS assay to identify small molecule antagonists of the estrogen related receptor signaling pathway with the pleiotropic PPARgamma coactivator (PGC) (AID 1224821; calls by dose curve;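 also: lower luminescence signal means antagonism of PGC/ERR signalling; nearly all actives have a fitted effect of over 50% in size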). The method, boiled down: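 Luminescent read-out (One-Glo, 30 min at room temperature) following 18 h treatment of PGC/ERR cells at 37 C with compounds delivered in DMSO. Cells had settled 6 h at 37 C/5% CO2 before dosing.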

A short description of assay [7]: qHTS assay to identify small molecule antagonists of the estrogen related receptor signaling pathway with the pleiotropic PPARgamma coactivator (PGC) cell viability counter screen (AID 1224822; also: potency is read from the fitted curve at half-maximal effect). The gist of the method: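 Seed PGC/ERR cells (2,000/well); incubate 6 h at 37 C/5% CO2; pin-transfer compounds in DMSO; incubate 17.5 h at 37 C; add CellTiter-Fluor; after 30 min read fluorescence.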

The nature of assay [8]: qHTS assay to identify small molecule antagonists of the estrogen related receptor (ERR) signaling pathway - cell viability counter screen (AID 1224818).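 Also: viability measured after 17.5 h of compound exposure.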 The method, boiled down:
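Cells carrying the ERR pathway reporter were seeded and incubated for 6 hours before compound addition. After a 17.5-hour exposure at 37 C, live-cell protease activity was measured by CellTiter-Fluor fluorescence following 30 minutes of incubation.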

[9] abbreviates: activation: at 73.3 µM (top of the series) unless noted.

Potency, activation and outcome data for 50 compounds are collected here from PubChem BioAssay (Tox21).

Several values for one entry are separate records, joined by “and”; a condition that tells them apart may be missing. Equal values may be shown once. Inconclusive results are not listed. A structure can be active in one record and inactive in another. Unmarked numbers belong to inactive results. Activity calls are given as the source filed them. Unless noted, calls follow the shape of the dose curve; as a rule, active = well fitted curve in the direction sought with a large enough effect in the repeat runs; inconclusive = weak or mixed curves; inactive = no such curve, though single readings can be large; an effect the other way counts as inactive or inconclusive.
% is scaled to controls: 0 for no effect and ±100 for the full control effect.

`CCOc1cc(C=O)ccc1O`: the Potency entry in assay [1], in assay [2], in assay [3] and in assay [4] (setting [9]) was “inactive” throughout.
Regarding `O=P(O)(O)CCCl`, the Potency result in assay [1], in assay [2], in assay [3] and in assay [4] (setting [9]) was “inactive” each time.
As for `CCOP(=S)(OCC)O/N=C(\C#N)c1ccccc1`, the Potency entry in assay [1], in assay [2], in assay [3] and in assay [4] (setting [9]) was “inactive” in each case.
With `Cc1cc(Cl)ccc1OCCCC(=O)O`, the Potency result in assay [1], in assay [2], in assay [3] and in assay [4] (setting [9]) was “inactive” each time.
For the compound `Cc1ccc(OP(=O)(Oc2ccc(C)cc2)Oc2ccc(C)cc2)cc1`, the Potency result in assay [1], in assay [2], in assay [3] and in assay [4] (setting [9]) was “inactive” in each case.
Turning to `CCCCOCCOP(=O)(OCCOCCCC)OCCOCCCC`, the Potency entry in assay [1], in assay [2], in assay [3] and in assay [4] (setting [9]) was “inactive” each time.
For `Nc1ccc(-c2ccc(N)c(N)c2)cc1N`, the Potency result in assay [1], in assay [2] and in assay [3] was “inactive” in each case. Also, in assay [4] (setting [9]), the Potency is 10.8 µM (active) and 8.63 µM (active).
`C=C(C)C(=O)OCC1CO1` (stereo unspecified): the Potency result in assay [1], in assay [2], in assay [3] and in assay [4] (setting [9]) was “inactive” each time.
Consider `CCOCN(C(=O)CCl)c1c(C)cccc1CC`, for which the Potency entry in assay [1], in assay [2] and in assay [4] (setting [9]) was “inactive” each time.
As for `Brc1ccc(Oc2cc(Br)c(Br)cc2Br)c(Br)c1`, the Potency in assay [1] was 17.4 µM (active). The Potency entry in assay [2], in assay [3] and in assay [4] (setting [9]) was “inactive” throughout.
Take `O=[N+]([O-])c1cccc2ccccc12`: the Potency entry in assay [1], in assay [2], in assay [3] and in assay [4] (setting [9]) was “inactive” each time.
In the case of `C[C@]12CCC(=O)C(O)=C1CC[C@@H]1[C@@H]2CC[C@]2(C)C(=O)CC[C@@H]12`, the Potency result in assay [2] is “inactive”.
Regarding `CC1(C)C(C=C(Cl)Cl)C1C(=O)OC(C#N)c1cccc(Oc2ccccc2)c1` (stereo unspecified), the Potency entry in assay [2], in assay [3] and in assay [4] (setting [9]) was “inactive” in each case.
As to `C#CCOS(=O)OC1CCCCC1Oc1ccc(C(C)(C)C)cc1` (stereo unspecified), the Potency in assay [3] was 13.7 µM (active) and 15.4 µM (active). For the same compound, in assay [4] (setting [9]), the Potency entry is “inactive”.
With `O=Cc1ccco1`, the Potency result in assay [2], in assay [3] and in assay [4] (setting [9]) was “inactive” each time.
As for `N#CC(Br)Br`, the Potency result in assay [2], in assay [3] and in assay [4] (setting [9]) was “inactive” each time.
As to `CCN(N=O)C(N)=O`, the Potency entry in assay [2], in assay [3] and in assay [4] (setting [9]) was “inactive” in each case.
For `CCC(CC)Nc1c([N+](=O)[O-])cc(C)c(C)c1[N+](=O)[O-]`, the Potency entry in assay [2] is “inactive”.
`Cc1ccccc1[N+](=O)[O-]`: the Potency result in assay [2] and in assay [3] was “inactive” throughout. Moreover, the activation in assay [4] (setting [9]) was 0.464% [at 94.8 µM] (active); in assay [4] (at 73.3 µM (top of the series)), 1.75%.
Consider `O=P(Oc1ccccc1)(Oc1ccccc1)Oc1ccccc1`, for which the Potency result in assay [2] was “inactive”.
For the compound `O=S(=O)(Oc1ccc(Cl)cc1)c1ccc(Cl)cc1`, the Potency result in assay [2], in assay [3] and in assay [4] (setting [9]) was “inactive” each time.
`CCCCCc1cc(O)cc(O)c1`: in assay [2], the Potency entry is “inactive”.
`CCCCN(CC)c1c([N+](=O)[O-])cc(C(F)(F)F)cc1[N+](=O)[O-]`: the Potency entry in assay [2], in assay [3] and in assay [4] (setting [9]) was “inactive” each time.
As to `Oc1cc(Cl)ccc1Oc1ccc(Cl)cc1Cl`, the Potency in assay [2] was 31.4 µM (active); in assay [7], 38.6 µM (active). In addition, the Potency entry in assay [5] and in assay [6] was “inactive” each time.
For `O=[N+]([O-])c1c(Cl)c(Cl)c(Cl)c(Cl)c1Cl`, the Potency entry in assay [2], in assay [3] and in assay [4] (setting [9]) was “inactive” throughout.
Regarding `CCOc1cc(Oc2ccc(C(F)(F)F)cc2Cl)ccc1[N+](=O)[O-]`, the Potency entry in assay [2], in assay [3] and in assay [4] (setting [9]) was “inactive” throughout.
On to `O=C(CCl)c1ccccc1`, for which the Potency entry in assay [2], in assay [3] and in assay [4] (setting [9]) was “inactive” in each case.
As to `CCCCCCCCCCCOC(=O)c1ccccc1C(=O)OCCCCCCCCCCC`, the Potency entry in assay [2], in assay [3] and in assay [4] (setting [9]) was “inactive” throughout.
Take `CCN(CC)N=O`: the Potency entry in assay [2], in assay [3] and in assay [4] (setting [9]) was “inactive” throughout.
Consider `OCC(O)CO`, for which the Potency result in assay [2], in assay [3] and in assay [4] (setting [9]) was “inactive” each time.
`Cc1cc(C)cc(C)c1`: the Potency result in assay [2], in assay [3] and in assay [4] (setting [9]) was “inactive” in each case.
On to `Oc1cc(Cl)ccc1Cl`, for which the Potency result in assay [2], in assay [3] and in assay [4] (setting [9]) was “inactive” each time.
On to `CCC(C)c1cc([N+](=O)[O-])cc([N+](=O)[O-])c1O` (stereo unspecified), for which the Potency result in assay [2], in assay [3] and in assay [4] (setting [9]) was “inactive” in each case.
Take `CC(C)=CC1C(C(=O)OCc2coc(Cc3ccccc3)c2)C1(C)C` (stereo unspecified): the Potency entry in assay [2], in assay [3] and in assay [4] (setting [9]) was “inactive” each time.
Regarding `ClC1C(Cl)C(Cl)C(Cl)C(Cl)C1Cl` (stereo unspecified), the Potency entry in assay [2], in assay [3] and in assay [4] (setting [9]) was “inactive” each time.
On to `O=[N+]([O-])c1ccc(O)c([N+](=O)[O-])c1`, for which the Potency result in assay [2], in assay [3] and in assay [4] (setting [9]) was “inactive” each time.
On to `CCCCCCCCOC(=O)c1ccccc1C(=O)OCCCCCCCC`, for which the Potency result in assay [2], in assay [3] and in assay [4] (setting [9]) was “inactive” throughout.
In the case of `Cc1ccc2c(c1N)C(=O)c1ccccc1C2=O`, the Potency entry in assay [2] and in assay [3] was “inactive” in each case. The Potency in assay [4] (setting [9]) is 1.7 µM (active) and 1.93 µM (active).
Turning to `O=C(NC(=O)c1c(F)cccc1F)Nc1ccc(Cl)cc1`, the Potency result in assay [2] and in assay [3] was “inactive” throughout.
In the case of `CC(C)(OOC(C)(C)c1ccccc1)c1ccccc1`, the Potency entry in assay [2], in assay [3] and in assay [4] (setting [9]) was “inactive” in each case.
On to `CC(C)Oc1cc(-n2nc(C(C)(C)C)oc2=O)c(Cl)cc1Cl`, for which the Potency entry in assay [2] and in assay [4] (setting [9]) was “inactive” each time.
Consider `C=CCc1ccc2c(c1)OCO2`, for which the Potency entry in assay [2], in assay [3] and in assay [4] (setting [9]) was “inactive” each time.
For the compound `C1=Cc2cccc3cccc1c23`, the Potency entry in assay [2], in assay [3] and in assay [4] (setting [9]) was “inactive” throughout.
For `c1cc(OCC2CO2)ccc1Cc1ccc(OCC2CO2)cc1` (stereo unspecified), the Potency entry in assay [2], in assay [3] and in assay [4] (setting [9]) was “inactive” throughout.
For the compound `CNC(=O)N(C)c1nnc(C(C)(C)C)s1`, the Potency result in assay [2], in assay [3] and in assay [4] (setting [9]) was “inactive” in each case.
In the case of `CC(O)CCO` (stereo unspecified), the Potency entry in assay [2], in assay [3] and in assay [4] (setting [9]) was “inactive” each time.
With `CC(C)NC(C)C`, the Potency result in assay [2], in assay [3] and in assay [4] (setting [9]) was “inactive” in each case.
For `COc1ccc(C(CN(C)C)C2(O)CCCCC2)cc1` (stereo unspecified), the Potency result in assay [2] and in assay [7] was “inactive” in each case. The compound was classed as inactive in assay [8].
In the case of `CCN(CC)C(=O)/C(Cl)=C(\C)OP(=O)(OC)OC`, the Potency result in assay [2], in assay [3] and in assay [4] (setting [9]) was “inactive” throughout.
For the compound `Oc1c(Cl)c(Cl)c(Cl)c(Cl)c1Cl`, the Potency result in assay [2], in assay [3] and in assay [4] (setting [9]) was “inactive” each time.
